Common to all, as to assay: DAPPL (digital affinity profiling via proximity ligation, sequencing); 10 mM Tris-HCl pH 7.5, 50 mM NaCl, 1 mM DTT, 4% glycerol, room temperature, 30 min; GST-TFs on glutathione beads, 16-mer random dsDNA library, 0.1% formaldehyde crosslink after washing; high values mean tight binding
The target in assay [1] is T1, FLI1 (Homo sapiens, UniProt Q01543 1-452).
T1 sequence: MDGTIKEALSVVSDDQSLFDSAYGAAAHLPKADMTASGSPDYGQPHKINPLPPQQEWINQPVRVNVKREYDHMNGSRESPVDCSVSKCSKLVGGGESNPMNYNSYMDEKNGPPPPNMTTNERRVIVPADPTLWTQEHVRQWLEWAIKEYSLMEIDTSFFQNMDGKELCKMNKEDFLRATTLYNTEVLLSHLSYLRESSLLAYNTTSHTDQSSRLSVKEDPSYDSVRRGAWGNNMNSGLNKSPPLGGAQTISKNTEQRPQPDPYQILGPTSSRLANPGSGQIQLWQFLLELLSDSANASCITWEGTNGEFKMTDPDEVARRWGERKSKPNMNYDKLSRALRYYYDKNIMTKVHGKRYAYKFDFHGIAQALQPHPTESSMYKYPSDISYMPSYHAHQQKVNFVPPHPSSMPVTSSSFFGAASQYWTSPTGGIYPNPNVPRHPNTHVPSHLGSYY
The conditions noted are these: protein: recombinant; tags: N-terminal GST; dsDNA, one strand shown. The procedure, abridged: (§1)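 Beads coated with glutathione captured GST-fused human transcription factors that had been expressed in yeast, and the factors were then given DNA barcodes and pooled with a tag-only sample. The pools were incubated with 200 nmole of a random double-stranded 16-mer DNA library in Tris/NaCl/DTT/glycerol buffer for 30 min at room temperature, washed, crosslinked with 0.1% formaldehyde and proximity-ligated with BsaI/T4 ligase at 37 °C for 1 h. PCR amplification and Illumina NextSeq500 sequencing came last. Binding signal is each hexamer's read frequency for a factor divided by its frequency for the tag-only sample.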

Assay [2] deals with T2, ELK1 (Homo sapiens, UniProt P19419 1-428).
T2 sequence: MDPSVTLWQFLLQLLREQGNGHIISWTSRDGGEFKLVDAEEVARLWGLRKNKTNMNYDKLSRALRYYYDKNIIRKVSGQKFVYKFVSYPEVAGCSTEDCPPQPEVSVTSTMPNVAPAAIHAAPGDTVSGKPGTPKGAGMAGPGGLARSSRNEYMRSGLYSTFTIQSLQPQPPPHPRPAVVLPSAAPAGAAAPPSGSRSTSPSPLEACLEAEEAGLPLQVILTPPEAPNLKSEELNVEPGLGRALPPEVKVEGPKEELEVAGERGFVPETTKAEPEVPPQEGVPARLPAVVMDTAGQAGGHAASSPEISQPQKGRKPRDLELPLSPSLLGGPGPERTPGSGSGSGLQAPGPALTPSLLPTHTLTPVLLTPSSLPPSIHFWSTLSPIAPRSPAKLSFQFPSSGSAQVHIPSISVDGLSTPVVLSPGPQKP
The following applies: protein: recombinant; tags: N-terminal GST; dsDNA, one strand shown. The procedure, abridged: as §1

Assay [3] addresses T3, GABPA (Homo sapiens, UniProt Q06546 1-454).
T3 sequence: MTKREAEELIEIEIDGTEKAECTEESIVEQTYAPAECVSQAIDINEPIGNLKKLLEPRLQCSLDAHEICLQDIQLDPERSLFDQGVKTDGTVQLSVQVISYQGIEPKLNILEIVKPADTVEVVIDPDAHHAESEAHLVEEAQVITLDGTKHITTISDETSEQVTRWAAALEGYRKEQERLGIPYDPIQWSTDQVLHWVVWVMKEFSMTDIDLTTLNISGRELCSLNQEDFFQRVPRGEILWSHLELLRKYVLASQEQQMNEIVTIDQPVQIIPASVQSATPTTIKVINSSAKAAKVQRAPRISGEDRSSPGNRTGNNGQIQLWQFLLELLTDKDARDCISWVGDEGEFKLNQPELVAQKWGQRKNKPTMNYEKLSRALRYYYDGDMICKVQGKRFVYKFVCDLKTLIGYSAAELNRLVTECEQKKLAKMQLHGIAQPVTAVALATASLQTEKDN
The following applies: protein: recombinant; tags: N-terminal GST; dsDNA, one strand shown. In short, it runs like this: as §1

In assay [4] the target is T4, ERG (Homo sapiens, UniProt P11308 1-479).
T4 sequence: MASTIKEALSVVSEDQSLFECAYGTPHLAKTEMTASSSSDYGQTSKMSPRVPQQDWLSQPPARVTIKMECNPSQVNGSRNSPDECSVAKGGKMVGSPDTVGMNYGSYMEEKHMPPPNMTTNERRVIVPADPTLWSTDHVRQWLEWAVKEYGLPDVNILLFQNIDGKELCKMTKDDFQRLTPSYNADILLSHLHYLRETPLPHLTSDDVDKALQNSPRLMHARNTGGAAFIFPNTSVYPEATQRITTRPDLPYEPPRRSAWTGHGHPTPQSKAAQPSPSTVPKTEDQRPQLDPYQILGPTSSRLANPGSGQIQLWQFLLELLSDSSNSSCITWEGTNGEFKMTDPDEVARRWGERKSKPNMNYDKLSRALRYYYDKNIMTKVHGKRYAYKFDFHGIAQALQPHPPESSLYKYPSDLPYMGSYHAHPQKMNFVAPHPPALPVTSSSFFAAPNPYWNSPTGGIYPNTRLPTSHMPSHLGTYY
The conditions noted are these: protein: recombinant; tags: N-terminal GST; dsDNA, one strand shown. In short, it runs like this: as §1

Assay [5] concerns the target ELF1 (Homo sapiens, UniProt P32519 1-619). The following applies: protein: recombinant; tags: N-terminal GST; dsDNA, one strand shown. The procedure, abridged:
as §1

The target of assay [6] is T5, EHF (Homo sapiens, UniProt Q9NZC4 1-300).
T5 sequence: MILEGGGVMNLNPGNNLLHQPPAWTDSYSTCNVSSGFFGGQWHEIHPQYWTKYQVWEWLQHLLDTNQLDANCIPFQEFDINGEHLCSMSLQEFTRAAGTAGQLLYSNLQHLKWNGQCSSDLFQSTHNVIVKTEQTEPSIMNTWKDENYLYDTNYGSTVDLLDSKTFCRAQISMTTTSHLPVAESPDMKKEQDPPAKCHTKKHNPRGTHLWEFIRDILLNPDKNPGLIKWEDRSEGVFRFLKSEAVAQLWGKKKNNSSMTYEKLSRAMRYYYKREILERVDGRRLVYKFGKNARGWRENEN
The conditions noted are these: protein: recombinant; tags: N-terminal GST; dsDNA, one strand shown. In short, it runs like this: as §1

The target in assay [7] is SPI1 (Homo sapiens, UniProt P17947 1-270). The following applies: protein: recombinant; tags: N-terminal GST; dsDNA, one strand shown. The procedure, abridged:
as §1

For assay [8], the target named is SPIB (Homo sapiens, UniProt Q01892 1-262). The conditions noted are these: protein: recombinant; tags: N-terminal GST; dsDNA, one strand shown. In short, it runs like this: as §1
For assay [9], the target named is T6, ELK3 (Homo sapiens, UniProt P41970 1-407).
T6 sequence: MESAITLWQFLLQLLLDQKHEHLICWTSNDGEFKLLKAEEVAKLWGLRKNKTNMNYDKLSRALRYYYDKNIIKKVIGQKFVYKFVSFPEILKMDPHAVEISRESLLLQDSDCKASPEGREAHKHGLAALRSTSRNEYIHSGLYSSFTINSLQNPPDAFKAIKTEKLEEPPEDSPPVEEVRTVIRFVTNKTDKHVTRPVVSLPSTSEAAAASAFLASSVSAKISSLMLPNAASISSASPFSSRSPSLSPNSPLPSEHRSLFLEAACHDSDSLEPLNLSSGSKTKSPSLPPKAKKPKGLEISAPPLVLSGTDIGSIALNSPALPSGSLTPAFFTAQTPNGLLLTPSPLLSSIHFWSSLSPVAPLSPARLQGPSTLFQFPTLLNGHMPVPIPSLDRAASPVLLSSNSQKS
The following applies: protein: recombinant; tags: N-terminal GST; dsDNA, one strand shown. In short, it runs like this:
as §1

For assay [10], the target named is T7, FEV (Homo sapiens, UniProt Q99581 1-238).
T7 sequence: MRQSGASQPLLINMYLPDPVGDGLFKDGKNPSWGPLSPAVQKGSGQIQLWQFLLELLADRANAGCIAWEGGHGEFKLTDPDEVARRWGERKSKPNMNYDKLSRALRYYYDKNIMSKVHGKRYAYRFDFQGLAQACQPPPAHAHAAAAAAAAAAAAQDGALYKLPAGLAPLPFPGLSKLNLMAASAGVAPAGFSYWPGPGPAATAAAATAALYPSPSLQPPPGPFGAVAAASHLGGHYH
The following applies: protein: recombinant; tags: N-terminal GST; dsDNA, one strand shown. The procedure, abridged:
as §1

In assay [11] the target is ETV5 (Homo sapiens, UniProt P41161 1-510). The conditions noted are these: protein: recombinant; tags: N-terminal GST; dsDNA, one strand shown. The procedure, abridged: as §1
Assay [12] addresses HSF1 (Homo sapiens, UniProt Q00613 1-529). The conditions noted are these: protein: recombinant; tags: N-terminal GST; chain copies: 3; dsDNA, one strand shown. In short, it runs like this:
as §1

The target in assay [13] is T8, SPIC (Homo sapiens, UniProt Q8N5J4 1-248).
T8 sequence: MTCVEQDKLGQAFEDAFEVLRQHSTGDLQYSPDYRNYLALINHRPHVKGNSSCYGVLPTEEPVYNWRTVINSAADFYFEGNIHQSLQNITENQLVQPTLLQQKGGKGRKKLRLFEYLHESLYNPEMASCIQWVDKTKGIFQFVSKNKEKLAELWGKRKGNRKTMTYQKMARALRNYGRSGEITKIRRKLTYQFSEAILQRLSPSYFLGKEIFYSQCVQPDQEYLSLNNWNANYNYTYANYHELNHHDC
The conditions noted are these: protein: recombinant; tags: N-terminal GST; dsDNA, one strand shown. In short, it runs like this:
as §1

For assay [14], the target named is ELF4 (Homo sapiens, UniProt Q99607 1-663). The following applies: protein: recombinant; tags: N-terminal GST; dsDNA, one strand shown. The procedure, abridged: as §1
In assay [15] the target is T9, ETV2 (Homo sapiens, UniProt O00321 1-342).
T9 sequence: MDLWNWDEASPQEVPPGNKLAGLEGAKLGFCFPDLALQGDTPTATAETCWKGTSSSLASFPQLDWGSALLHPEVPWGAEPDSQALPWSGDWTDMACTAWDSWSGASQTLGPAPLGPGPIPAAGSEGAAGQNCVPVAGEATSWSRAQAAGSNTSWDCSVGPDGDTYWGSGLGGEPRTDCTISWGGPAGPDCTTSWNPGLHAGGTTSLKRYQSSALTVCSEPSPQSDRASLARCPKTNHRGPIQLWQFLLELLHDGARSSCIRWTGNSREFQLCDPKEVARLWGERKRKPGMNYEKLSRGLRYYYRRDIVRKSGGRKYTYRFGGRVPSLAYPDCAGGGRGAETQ
The following applies: protein: recombinant; tags: N-terminal GST; dsDNA, one strand shown. The procedure, abridged: as §1

In assay [16] the target is T10, ELF3 (Homo sapiens, UniProt P78545 1-371).
T10 sequence: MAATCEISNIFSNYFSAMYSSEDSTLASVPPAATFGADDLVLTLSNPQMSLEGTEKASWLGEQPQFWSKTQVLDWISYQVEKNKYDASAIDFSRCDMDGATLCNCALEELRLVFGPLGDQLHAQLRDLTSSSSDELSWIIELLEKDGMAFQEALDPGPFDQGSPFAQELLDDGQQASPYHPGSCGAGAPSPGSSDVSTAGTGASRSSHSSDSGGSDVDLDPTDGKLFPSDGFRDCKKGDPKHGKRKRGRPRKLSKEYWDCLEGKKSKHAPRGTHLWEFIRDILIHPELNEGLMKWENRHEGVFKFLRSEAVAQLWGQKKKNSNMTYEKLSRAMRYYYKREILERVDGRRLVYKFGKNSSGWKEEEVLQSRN
The following applies: protein: recombinant; tags: N-terminal GST; dsDNA, one strand shown. The procedure, abridged: as §1

The target of assay [17] is ETV1 (Homo sapiens, UniProt P50549 1-477). The conditions noted are these: protein: recombinant; tags: N-terminal GST; dsDNA, one strand shown. In short, it runs like this: as §1
Chain of ETV1 (P50549 whole entry): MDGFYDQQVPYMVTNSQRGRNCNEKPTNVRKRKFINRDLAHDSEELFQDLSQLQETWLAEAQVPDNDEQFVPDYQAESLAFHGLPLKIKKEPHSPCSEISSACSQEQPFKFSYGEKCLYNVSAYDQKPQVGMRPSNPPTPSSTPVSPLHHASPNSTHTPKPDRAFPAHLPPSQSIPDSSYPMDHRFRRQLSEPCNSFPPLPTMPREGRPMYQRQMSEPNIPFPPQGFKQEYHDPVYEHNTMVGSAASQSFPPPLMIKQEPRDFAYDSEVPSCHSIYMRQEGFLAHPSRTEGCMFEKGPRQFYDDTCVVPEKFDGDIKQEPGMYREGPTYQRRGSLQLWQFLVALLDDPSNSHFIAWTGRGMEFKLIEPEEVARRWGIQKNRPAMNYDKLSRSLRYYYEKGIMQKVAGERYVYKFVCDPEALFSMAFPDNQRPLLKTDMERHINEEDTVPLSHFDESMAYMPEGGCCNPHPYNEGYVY

Chain of HSF1 (Q00613 whole entry): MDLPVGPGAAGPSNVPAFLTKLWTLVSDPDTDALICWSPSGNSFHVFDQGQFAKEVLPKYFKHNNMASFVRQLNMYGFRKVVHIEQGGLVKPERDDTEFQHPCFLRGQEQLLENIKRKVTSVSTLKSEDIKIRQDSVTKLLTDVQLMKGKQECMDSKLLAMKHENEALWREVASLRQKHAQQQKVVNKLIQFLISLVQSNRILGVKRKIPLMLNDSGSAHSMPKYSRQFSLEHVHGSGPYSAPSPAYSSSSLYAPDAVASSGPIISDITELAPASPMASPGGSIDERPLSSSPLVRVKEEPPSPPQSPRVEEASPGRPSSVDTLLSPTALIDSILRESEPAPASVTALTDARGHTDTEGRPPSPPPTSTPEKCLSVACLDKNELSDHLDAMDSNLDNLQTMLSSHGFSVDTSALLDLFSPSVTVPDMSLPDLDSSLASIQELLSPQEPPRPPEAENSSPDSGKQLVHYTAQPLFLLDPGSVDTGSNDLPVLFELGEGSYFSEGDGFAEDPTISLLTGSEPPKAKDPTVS
Chain of ELF4 (Q99607 whole entry): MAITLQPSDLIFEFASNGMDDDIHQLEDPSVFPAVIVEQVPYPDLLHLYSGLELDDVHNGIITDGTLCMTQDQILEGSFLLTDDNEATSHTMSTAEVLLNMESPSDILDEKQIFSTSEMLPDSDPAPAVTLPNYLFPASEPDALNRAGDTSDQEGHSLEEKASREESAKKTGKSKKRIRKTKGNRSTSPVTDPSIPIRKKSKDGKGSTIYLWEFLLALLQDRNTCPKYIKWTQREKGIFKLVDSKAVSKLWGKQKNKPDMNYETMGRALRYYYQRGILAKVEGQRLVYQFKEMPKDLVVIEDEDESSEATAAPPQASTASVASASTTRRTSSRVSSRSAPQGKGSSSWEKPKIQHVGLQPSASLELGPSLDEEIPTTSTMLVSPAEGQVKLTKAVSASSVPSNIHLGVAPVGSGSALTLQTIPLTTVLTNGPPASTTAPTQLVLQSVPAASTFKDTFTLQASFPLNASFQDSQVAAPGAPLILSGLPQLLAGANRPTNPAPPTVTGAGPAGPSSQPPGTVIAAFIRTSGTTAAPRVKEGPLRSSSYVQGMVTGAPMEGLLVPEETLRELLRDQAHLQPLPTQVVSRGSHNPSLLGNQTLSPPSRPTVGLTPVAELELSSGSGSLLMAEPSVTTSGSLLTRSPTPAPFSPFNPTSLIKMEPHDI
Chain of ELF1 (P32519 whole entry): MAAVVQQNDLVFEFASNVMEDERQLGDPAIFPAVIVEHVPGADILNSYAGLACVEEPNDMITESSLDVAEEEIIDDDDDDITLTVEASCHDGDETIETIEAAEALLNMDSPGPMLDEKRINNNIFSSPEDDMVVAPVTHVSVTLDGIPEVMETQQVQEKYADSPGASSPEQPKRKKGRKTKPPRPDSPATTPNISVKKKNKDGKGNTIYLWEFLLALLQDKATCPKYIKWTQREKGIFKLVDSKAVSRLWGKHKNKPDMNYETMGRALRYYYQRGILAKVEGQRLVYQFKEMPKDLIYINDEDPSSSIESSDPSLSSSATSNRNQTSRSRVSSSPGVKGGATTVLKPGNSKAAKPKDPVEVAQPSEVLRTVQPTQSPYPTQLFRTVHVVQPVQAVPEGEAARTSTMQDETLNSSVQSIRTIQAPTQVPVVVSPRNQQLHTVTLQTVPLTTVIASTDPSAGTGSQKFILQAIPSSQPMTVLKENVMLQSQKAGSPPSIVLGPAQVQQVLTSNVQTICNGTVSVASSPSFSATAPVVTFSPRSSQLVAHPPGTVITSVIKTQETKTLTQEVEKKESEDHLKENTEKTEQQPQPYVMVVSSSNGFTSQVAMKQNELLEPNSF
Chain of ETV5 (P41161 whole entry): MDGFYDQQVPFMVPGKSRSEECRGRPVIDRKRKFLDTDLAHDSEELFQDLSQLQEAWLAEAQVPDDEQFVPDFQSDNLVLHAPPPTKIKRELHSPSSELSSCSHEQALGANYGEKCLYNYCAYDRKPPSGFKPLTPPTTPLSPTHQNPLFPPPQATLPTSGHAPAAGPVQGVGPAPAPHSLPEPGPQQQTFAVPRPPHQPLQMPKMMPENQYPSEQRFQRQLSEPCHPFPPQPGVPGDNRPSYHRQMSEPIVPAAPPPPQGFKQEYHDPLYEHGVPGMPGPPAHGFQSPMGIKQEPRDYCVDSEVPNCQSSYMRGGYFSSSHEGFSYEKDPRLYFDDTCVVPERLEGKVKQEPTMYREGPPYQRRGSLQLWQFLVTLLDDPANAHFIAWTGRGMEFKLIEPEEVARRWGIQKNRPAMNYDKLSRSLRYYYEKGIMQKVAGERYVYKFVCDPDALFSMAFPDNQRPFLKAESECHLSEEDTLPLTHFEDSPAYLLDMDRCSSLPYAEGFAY
Chain of SPIB (Q01892 whole entry): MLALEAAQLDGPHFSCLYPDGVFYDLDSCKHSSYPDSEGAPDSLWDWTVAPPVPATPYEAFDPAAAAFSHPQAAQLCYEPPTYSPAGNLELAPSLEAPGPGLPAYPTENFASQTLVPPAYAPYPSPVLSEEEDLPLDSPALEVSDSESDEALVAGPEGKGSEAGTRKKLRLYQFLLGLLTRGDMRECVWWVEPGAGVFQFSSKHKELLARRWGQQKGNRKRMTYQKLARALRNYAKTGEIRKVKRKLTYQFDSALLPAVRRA

On to CACAAA, for which the binding signal in [1] was 1.06 fold enrichment (6-mer frequency, TF over GST control); in assay [2], 1.06 fold enrichment (6-mer frequency, TF over GST control); in [3], 1.12 fold enrichment (6-mer frequency, TF over GST control); in assay [4] it was 1.12 fold enrichment (6-mer frequency, TF over GST control); in assay [5], 1.13 fold enrichment (6-mer frequency, TF over GST control); in assay [6], 1.11 fold enrichment (6-mer frequency, TF over GST control). The binding signal was 1.13 fold enrichment (6-mer frequency, TF over GST control) in [7]; 1.04 fold enrichment (6-mer frequency, TF over GST control) in [8]; 1.19 fold enrichment (6-mer frequency, TF over GST control) in assay [9]; 1.09 fold enrichment (6-mer frequency, TF over GST control) in assay [10]; 1.11 fold enrichment (6-mer frequency, TF over GST control) in assay [11]; 1.02 fold enrichment (6-mer frequency, TF over GST control) in assay [12]. Moreover, the binding signal in assay [13] is 1.07 fold enrichment (6-mer frequency, TF over GST control); in assay [14], 1.11 fold enrichment (6-mer frequency, TF over GST control); in [15], 1.09 fold enrichment (6-mer frequency, TF over GST control); in assay [16], 1.1 fold enrichment (6-mer frequency, TF over GST control); in assay [17] it was 1.03 fold enrichment (6-mer frequency, TF over GST control).

(Values after publication PMC7862700, “An all-to-all approach to the identification of sequence-specific readers for epigenetic DNA modifications on cytosine”.)
